Common to all, as to assay: DAPPL (digital affinity profiling via proximity ligation, sequencing); 10 mM Tris-HCl pH 7.5, 50 mM NaCl, 1 mM DTT, 4% glycerol, room temperature, 30 min; GST-TFs on glutathione beads, 16-mer random dsDNA library, 0.1% formaldehyde crosslink after washing; high values mean tight binding
What all share (details): protein: recombinant; tags: N-terminal GST; dsDNA, one strand shown

The target of one assay is T1, FLI1 (Homo sapiens, UniProt Q01543 1-452).
T1 sequence: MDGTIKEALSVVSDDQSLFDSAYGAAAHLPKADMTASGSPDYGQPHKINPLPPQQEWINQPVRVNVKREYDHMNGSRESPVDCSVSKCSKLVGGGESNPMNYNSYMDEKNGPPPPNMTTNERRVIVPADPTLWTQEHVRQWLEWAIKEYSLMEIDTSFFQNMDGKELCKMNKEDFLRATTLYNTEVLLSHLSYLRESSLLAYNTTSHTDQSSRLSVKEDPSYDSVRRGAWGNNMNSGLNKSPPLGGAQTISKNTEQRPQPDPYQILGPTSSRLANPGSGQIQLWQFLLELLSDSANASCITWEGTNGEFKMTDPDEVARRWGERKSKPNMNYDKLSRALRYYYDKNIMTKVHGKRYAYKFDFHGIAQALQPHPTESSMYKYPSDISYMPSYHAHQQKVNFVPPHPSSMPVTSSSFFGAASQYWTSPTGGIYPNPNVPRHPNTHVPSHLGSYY
A digest of the protocol:
(§1)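 Human transcription factors carrying a GST fusion were produced in yeast, bound to glutathione beads, tagged with DNA barcodes and pooled together with a tag-only sample. Each pool was held with 200 nmole of a random double-stranded 16-mer DNA library in Tris/NaCl/DTT/glycerol buffer for 30 min at room temperature, then washed, crosslinked in 0.1% formaldehyde, proximity-ligated with BsaI/T4 ligase (1 h, 37 °C), PCR-amplified and sequenced on an Illumina NextSeq500. Binding signal is the read frequency of each hexamer for a given factor divided by its frequency in the tag-only sample.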

A further assay addresses T2, ELK1 (Homo sapiens, UniProt P19419 1-428).
T2 sequence: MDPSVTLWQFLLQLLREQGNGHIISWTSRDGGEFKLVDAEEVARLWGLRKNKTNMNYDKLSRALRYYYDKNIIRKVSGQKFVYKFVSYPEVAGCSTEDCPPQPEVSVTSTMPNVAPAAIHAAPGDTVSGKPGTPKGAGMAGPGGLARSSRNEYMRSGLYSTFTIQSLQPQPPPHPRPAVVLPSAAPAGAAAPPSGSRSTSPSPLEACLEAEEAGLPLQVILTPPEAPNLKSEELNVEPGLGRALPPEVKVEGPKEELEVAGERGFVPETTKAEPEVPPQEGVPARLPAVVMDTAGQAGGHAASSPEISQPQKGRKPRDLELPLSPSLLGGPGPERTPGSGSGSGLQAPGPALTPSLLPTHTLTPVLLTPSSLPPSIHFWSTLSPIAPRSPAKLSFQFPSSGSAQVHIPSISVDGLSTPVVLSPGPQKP
Summed up:
as §1

For the next assay, the target named is T3, GABPA (Homo sapiens, UniProt Q06546 1-454).
T3 sequence: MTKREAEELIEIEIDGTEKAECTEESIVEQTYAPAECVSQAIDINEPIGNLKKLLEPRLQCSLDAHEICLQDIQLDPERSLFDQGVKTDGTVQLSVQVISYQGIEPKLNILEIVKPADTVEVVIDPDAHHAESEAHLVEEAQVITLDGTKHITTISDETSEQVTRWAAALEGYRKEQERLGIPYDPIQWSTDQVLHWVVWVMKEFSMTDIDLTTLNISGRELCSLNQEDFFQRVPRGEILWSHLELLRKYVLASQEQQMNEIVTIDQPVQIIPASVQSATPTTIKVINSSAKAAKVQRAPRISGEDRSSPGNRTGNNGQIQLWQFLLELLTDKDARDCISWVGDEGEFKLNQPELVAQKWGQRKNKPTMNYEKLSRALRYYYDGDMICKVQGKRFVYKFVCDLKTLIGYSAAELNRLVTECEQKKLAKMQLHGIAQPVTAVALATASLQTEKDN
Summed up: as §1

The target of the next assay is T4, ERG (Homo sapiens, UniProt P11308 1-479).
T4 sequence: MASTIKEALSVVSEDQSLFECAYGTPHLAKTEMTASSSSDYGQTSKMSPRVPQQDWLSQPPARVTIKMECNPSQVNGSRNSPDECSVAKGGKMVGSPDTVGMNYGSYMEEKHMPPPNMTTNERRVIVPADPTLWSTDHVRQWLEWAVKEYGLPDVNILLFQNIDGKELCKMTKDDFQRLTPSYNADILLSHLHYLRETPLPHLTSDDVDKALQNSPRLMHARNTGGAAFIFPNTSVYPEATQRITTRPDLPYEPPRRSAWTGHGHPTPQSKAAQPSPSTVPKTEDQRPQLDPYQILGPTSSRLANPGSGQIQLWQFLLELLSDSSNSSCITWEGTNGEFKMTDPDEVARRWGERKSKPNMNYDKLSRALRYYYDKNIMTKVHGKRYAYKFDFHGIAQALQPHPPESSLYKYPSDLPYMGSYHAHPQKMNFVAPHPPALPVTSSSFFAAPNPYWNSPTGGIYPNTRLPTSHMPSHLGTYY
A digest of the protocol: as §1

The target in another assay is ELF1 (Homo sapiens, UniProt P32519 1-619). Summed up: as §1
ELF1, sequence (P32519 whole entry): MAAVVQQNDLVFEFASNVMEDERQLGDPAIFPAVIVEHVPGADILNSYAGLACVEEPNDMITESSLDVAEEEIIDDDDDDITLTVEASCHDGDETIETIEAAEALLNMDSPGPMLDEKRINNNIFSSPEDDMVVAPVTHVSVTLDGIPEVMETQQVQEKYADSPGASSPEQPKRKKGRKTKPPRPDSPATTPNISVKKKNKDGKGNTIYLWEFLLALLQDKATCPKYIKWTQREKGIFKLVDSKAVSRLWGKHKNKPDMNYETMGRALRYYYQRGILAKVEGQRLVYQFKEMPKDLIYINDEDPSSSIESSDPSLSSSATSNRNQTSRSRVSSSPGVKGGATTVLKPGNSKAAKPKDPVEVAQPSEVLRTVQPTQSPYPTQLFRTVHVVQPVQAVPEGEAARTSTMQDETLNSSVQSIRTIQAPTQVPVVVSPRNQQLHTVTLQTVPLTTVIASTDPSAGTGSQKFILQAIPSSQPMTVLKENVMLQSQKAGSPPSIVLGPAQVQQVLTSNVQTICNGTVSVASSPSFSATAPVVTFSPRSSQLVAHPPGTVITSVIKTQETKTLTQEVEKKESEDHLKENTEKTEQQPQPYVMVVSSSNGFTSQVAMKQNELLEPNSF
The target of the next assay is T5, EHF (Homo sapiens, UniProt Q9NZC4 1-300).
T5 sequence: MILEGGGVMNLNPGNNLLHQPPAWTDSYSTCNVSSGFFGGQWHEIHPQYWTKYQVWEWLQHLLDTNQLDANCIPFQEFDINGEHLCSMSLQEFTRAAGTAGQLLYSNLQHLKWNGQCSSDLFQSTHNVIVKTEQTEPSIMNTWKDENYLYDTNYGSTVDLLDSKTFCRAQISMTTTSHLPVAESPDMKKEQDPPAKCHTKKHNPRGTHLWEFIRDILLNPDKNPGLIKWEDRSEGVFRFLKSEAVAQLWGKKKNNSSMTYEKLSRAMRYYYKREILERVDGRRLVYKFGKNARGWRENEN
Summed up: as §1

In the next assay the target is SPI1 (Homo sapiens, UniProt P17947 1-270). Summed up: as §1
A further assay has as its target SPIB (Homo sapiens, UniProt Q01892 1-262). A digest of the protocol: as §1
The target of a further assay is T6, ELK3 (Homo sapiens, UniProt P41970 1-407).
T6 sequence: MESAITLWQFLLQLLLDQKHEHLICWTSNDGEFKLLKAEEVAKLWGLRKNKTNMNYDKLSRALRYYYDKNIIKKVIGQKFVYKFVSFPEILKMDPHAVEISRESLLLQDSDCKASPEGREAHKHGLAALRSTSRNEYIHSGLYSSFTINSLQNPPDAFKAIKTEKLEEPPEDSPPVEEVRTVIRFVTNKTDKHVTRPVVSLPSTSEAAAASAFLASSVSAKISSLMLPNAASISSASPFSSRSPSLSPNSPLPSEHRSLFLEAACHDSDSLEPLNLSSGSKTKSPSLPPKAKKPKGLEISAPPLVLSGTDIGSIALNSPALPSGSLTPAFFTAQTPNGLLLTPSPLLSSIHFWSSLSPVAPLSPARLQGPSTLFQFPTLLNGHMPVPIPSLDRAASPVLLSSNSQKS
Summed up:
as §1

SPIB, sequence (Q01892 whole entry): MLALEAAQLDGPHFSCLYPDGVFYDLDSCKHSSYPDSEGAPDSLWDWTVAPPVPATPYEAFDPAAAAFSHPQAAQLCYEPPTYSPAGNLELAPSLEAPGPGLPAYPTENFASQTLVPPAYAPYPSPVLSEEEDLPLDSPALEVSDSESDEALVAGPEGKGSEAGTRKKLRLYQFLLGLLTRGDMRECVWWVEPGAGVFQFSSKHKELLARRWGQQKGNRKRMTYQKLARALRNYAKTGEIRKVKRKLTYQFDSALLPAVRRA

On to TCTACT, for which the binding signal is 1.27 fold enrichment (6-mer frequency, TF over GST control) with FLI1; 1.37 fold enrichment (6-mer frequency, TF over GST control) with ELK1; 1.43 fold enrichment (6-mer frequency, TF over GST control) with GABPA; 1.32 fold enrichment (6-mer frequency, TF over GST control) in the assay with ERG; 1.35 fold enrichment (6-mer frequency, TF over GST control) with ELF1; 1.35 fold enrichment (6-mer frequency, TF over GST control) in the assay with EHF. For the same sequence, the binding signal is 1.42 fold enrichment (6-mer frequency, TF over GST control) in the assay with SPI1; 1.42 fold enrichment (6-mer frequency, TF over GST control) with SPIB; 1.28 fold enrichment (6-mer frequency, TF over GST control) with ELK3.
In the case of GATTAT, the binding signal is 1.04 fold enrichment (6-mer frequency, TF over GST control) with FLI1; 1.1 fold enrichment (6-mer frequency, TF over GST control) with ELK1; 1.1 fold enrichment (6-mer frequency, TF over GST control) in the assay with GABPA; 1.06 fold enrichment (6-mer frequency, TF over GST control) in the assay with ERG; 1.02 fold enrichment (6-mer frequency, TF over GST control) with ELF1; 1.09 fold enrichment (6-mer frequency, TF over GST control) in the assay with EHF. In addition, the binding signal was 1.03 fold enrichment (6-mer frequency, TF over GST control) in the assay with SPI1; 1.11 fold enrichment (6-mer frequency, TF over GST control) with SPIB; 1.07 fold enrichment (6-mer frequency, TF over GST control) with ELK3.
Regarding AGCCTT, the binding signal with FLI1 is 1.12 fold enrichment (6-mer frequency, TF over GST control); with ELK1, 1.11 fold enrichment (6-mer frequency, TF over GST control); in the assay with GABPA, 1.01 fold enrichment (6-mer frequency, TF over GST control); in the assay with ERG, 1.11 fold enrichment (6-mer frequency, TF over GST control); in the assay with ELF1 it was 1.2 fold enrichment (6-mer frequency, TF over GST control); with EHF it was 1.15 fold enrichment (6-mer frequency, TF over GST control). Moreover, the binding signal with SPI1 is 1.12 fold enrichment (6-mer frequency, TF over GST control); with SPIB it was 1.21 fold enrichment (6-mer frequency, TF over GST control); with ELK3, 1.03 fold enrichment (6-mer frequency, TF over GST control).
On to ATCTTC, for which the binding signal with FLI1 was 1.68 fold enrichment (6-mer frequency, TF over GST control); with ELK1 it was 1.52 fold enrichment (6-mer frequency, TF over GST control); with GABPA, 1.48 fold enrichment (6-mer frequency, TF over GST control); in the assay with ERG, 1.51 fold enrichment (6-mer frequency, TF over GST control); in the assay with ELF1 it was 1.64 fold enrichment (6-mer frequency, TF over GST control); with EHF, 1.46 fold enrichment (6-mer frequency, TF over GST control). Besides, the binding signal with SPI1 is 1.52 fold enrichment (6-mer frequency, TF over GST control); with SPIB, 1.6 fold enrichment (6-mer frequency, TF over GST control); in the assay with ELK3, 1.59 fold enrichment (6-mer frequency, TF over GST control).
Take CTAGTT: the binding signal is 1.37 fold enrichment (6-mer frequency, TF over GST control) in the assay with FLI1; 1.4 fold enrichment (6-mer frequency, TF over GST control) in the assay with ELK1; 1.42 fold enrichment (6-mer frequency, TF over GST control) with GABPA; 1.3 fold enrichment (6-mer frequency, TF over GST control) with ERG; 1.31 fold enrichment (6-mer frequency, TF over GST control) with ELF1; 1.23 fold enrichment (6-mer frequency, TF over GST control) in the assay with EHF. The binding signal in the assay with SPI1 is 1.34 fold enrichment (6-mer frequency, TF over GST control); with SPIB, 1.48 fold enrichment (6-mer frequency, TF over GST control); with ELK3 it was 1.21 fold enrichment (6-mer frequency, TF over GST control).
As for GCCTTG, the binding signal was 1.34 fold enrichment (6-mer frequency, TF over GST control) in the assay with FLI1; 1.27 fold enrichment (6-mer frequency, TF over GST control) with ELK1; 1.33 fold enrichment (6-mer frequency, TF over GST control) with GABPA; 1.26 fold enrichment (6-mer frequency, TF over GST control) in the assay with ERG; 1.29 fold enrichment (6-mer frequency, TF over GST control) in the assay with ELF1; 1.24 fold enrichment (6-mer frequency, TF over GST control) in the assay with EHF. Besides, the binding signal with SPI1 is 1.25 fold enrichment (6-mer frequency, TF over GST control); with SPIB, 1.23 fold enrichment (6-mer frequency, TF over GST control); with ELK3 it was 1.18 fold enrichment (6-mer frequency, TF over GST control).
Consider CCGCAT, for which the binding signal with FLI1 was 1.61 fold enrichment (6-mer frequency, TF over GST control); with ELK1, 1.59 fold enrichment (6-mer frequency, TF over GST control); with GABPA, 1.54 fold enrichment (6-mer frequency, TF over GST control); in the assay with ERG it was 1.52 fold enrichment (6-mer frequency, TF over GST control); in the assay with ELF1, 1.58 fold enrichment (6-mer frequency, TF over GST control); with EHF it was 1.61 fold enrichment (6-mer frequency, TF over GST control). In addition, the binding signal is 1.99 fold enrichment (6-mer frequency, TF over GST control) with SPI1; 1.55 fold enrichment (6-mer frequency, TF over GST control) in the assay with SPIB; 1.6 fold enrichment (6-mer frequency, TF over GST control) with ELK3.
Take TCCCCT: the binding signal was 1.59 fold enrichment (6-mer frequency, TF over GST control) with FLI1; 1.66 fold enrichment (6-mer frequency, TF over GST control) with ELK1; 1.61 fold enrichment (6-mer frequency, TF over GST control) with GABPA; 1.72 fold enrichment (6-mer frequency, TF over GST control) with ERG; 1.74 fold enrichment (6-mer frequency, TF over GST control) with ELF1; 1.67 fold enrichment (6-mer frequency, TF over GST control) in the assay with EHF. Further, the binding signal was 2.29 fold enrichment (6-mer frequency, TF over GST control) with SPI1; 1.8 fold enrichment (6-mer frequency, TF over GST control) with SPIB; 1.86 fold enrichment (6-mer frequency, TF over GST control) with ELK3.

The values above are taken from article PMC7862700, “An all-to-all approach to the identification of sequence-specific readers for epigenetic DNA modifications on cytosine”.
